# Test results taken from PubChem BioAssay (NCI).
# The panel holds about 79,000 compounds, 15% with a hit somewhere; the sample as a whole holds those more often. A number with no mark means an inactive call. Activity calls are given as the source filed them. No stated cut-off is given here; in the data, active means growth inhibition above about 70%; inactive means the rest.
# How the values were obtained:
# [1] = NCI Yeast Anticancer Drug Screen. Data for the rad52 strain (AID 147);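 further: 0% = growth of vehicle-treated control cultures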; conditions: S. cerevisiae rad52 mutant growth inhibition, stronger effect = higher value
# How it was run: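 Yeast strain carrying a DNA damage repair alteration was exposed to test compounds. Growth inhibition was measured relative to vehicle-treated controls.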
# [2] = NCI Yeast Anticancer Drug Screen. Data for the wt1 strain (AID 149);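 further: 0% = growth of vehicle-treated wt1 cultures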; conditions: S. cerevisiae wt1 strain (SPY 50644) growth inhibition, stronger effect = higher value
# How it was run: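 wt1 strain grown with compound or vehicle; inhibition taken from the growth difference.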
# [3] = NCI Yeast Anticancer Drug Screen. Data for the rad50EPP+ strain (AID 151);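 further: 0% = growth of vehicle-treated control cultures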; conditions: S. cerevisiae rad50 mutant strain, stronger effect = higher value
# How it was run: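 Yeast strain carrying rad50 alteration (rad50EPP+) exposed to compounds; growth inhibition measured relative to vehicle-treated controls.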
# [4] = NCI Yeast Anticancer Drug Screen. Data for the mgt1 strain (AID 153); conditions: S. cerevisiae mgt1 mutant growth inhibition, stronger effect = higher value
# How it was run: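 Yeast mgt1 strain (DNA repair/cell-cycle alteration panel) exposed to compounds; growth inhibition measured relative to vehicle-treated controls.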
# [5] = NCI Yeast Anticancer Drug Screen. Data for the rad50 strain (AID 155);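 further: 0% = growth of vehicle-only cultures of the same strain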; conditions: S. cerevisiae rad50 strain growth inhibition, stronger effect = higher value
# How it was run: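 DNA repair mutant yeast, compound exposure, growth read-out; inhibition is taken relative to vehicle.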
# [6] = NCI Yeast Anticancer Drug Screen. Data for the mec2-1 strain (AID 157); conditions: S. cerevisiae mec2-1 strain, stronger effect = higher value
# How it was run: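 mec2-1 yeast strain, carrying an alteration in DNA damage repair or cell cycle control, was exposed to compounds; growth inhibition was measured relative to vehicle-treated controls.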
# [7] = NCI Yeast Anticancer Drug Screen. Data for the rad14 strain (AID 159);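 further: 0% = growth of vehicle-treated control cultures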; conditions: S. cerevisiae rad14 strain growth inhibition, stronger effect = higher value
# How it was run: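 DNA repair-defective yeast, compound-exposed; % growth inhibition derived by comparison with vehicle-treated controls.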
# [8] = NCI Yeast Anticancer Drug Screen. Data for the sgs1 mgt1 strain (AID 161);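 further: 0% = growth of cultures given vehicle only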; conditions: S. cerevisiae sgs1 mgt1 strain, stronger effect = higher value
# How it was run: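 Percent growth inhibition was derived by comparing compound-exposed mutant yeast with vehicle-exposed cultures. The strain carries alterations in DNA damage repair.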
# [9] = NCI Yeast Anticancer Drug Screen. Data for the CLN2oe strain (AID 163);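 further: 0% = growth of vehicle-only control cultures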; conditions: S. cerevisiae CLN2oe strain, stronger effect = higher value
# How it was run: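 Yeast cells carrying a defined cell-cycle control alteration were exposed to test compounds. Growth inhibition was scored against vehicle-treated control cultures.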
# [10] = NCI Yeast Anticancer Drug Screen. Data for the cln2 rad14 strain (AID 165);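 further: 0% = growth equal to vehicle treated cultures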; conditions: S. cerevisiae cln2 rad14 strain, stronger effect = higher value
# How it was run: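 Yeast carrying cln2 and rad14 alterations (cell cycle control and DNA damage repair) were exposed to compounds. Growth inhibition was measured against vehicle-treated controls.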
# [11] = NCI Yeast Anticancer Drug Screen. Data for the bub3 strain (AID 167); conditions: S. cerevisiae bub3 mutant strain, stronger effect = higher value
# How it was run: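 In this screen, a yeast mutant lacking normal mitotic checkpoint function is challenged with compound. Relative growth versus vehicle gives the inhibition value.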
# [12] = NCI Yeast Anticancer Drug Screen. Data for the wt2 strain (AID 169);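 further: 0% = growth of vehicle-treated yeast cultures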; conditions: S. cerevisiae wt2 strain growth inhibition, stronger effect = higher value
# How it was run: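 Yeast cells were exposed to test compounds, and growth inhibition was measured relative to vehicle-treated controls.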
# [13] = NCI Yeast Anticancer Drug Screen. Data for the mlh1 strain (AID 171);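 further: 0% = growth of vehicle-treated control cultures of the same strain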; conditions: S. cerevisiae mlh1 strain growth inhibition, stronger effect = higher value
# How it was run: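 Yeast carrying a defined genetic alteration in DNA damage repair or cell cycle control were exposed to test compounds. Growth inhibition was measured relative to vehicle-treated controls.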
# [14] = NCI Yeast Anticancer Drug Screen. Data for the sgs1 strain (AID 173);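 further: 0% = growth of vehicle-only control cultures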; conditions: S. cerevisiae sgs1 mutant, stronger effect = higher value
# How it was run: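 Yeast mutant strains carrying defined defects in DNA damage repair or cell cycle control were exposed to test compounds. Growth inhibition was scored against vehicle-treated controls.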
# [15] = NCI Yeast Anticancer Drug Screen. Data for the mlh1 rad18 strain (AID 175); conditions: S. cerevisiae mlh1 rad18 strain growth inhibition, stronger effect = higher value
# How it was run: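 Growth inhibition of the yeast strain was measured after compound exposure and expressed relative to vehicle-treated controls. The strain carries defined defects in DNA damage repair.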
# [16] = NCI Yeast Anticancer Drug Screen. Data for the rad18 strain (AID 177); conditions: S. cerevisiae rad18 mutant growth inhibition, stronger effect = higher value
# How it was run: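 Yeast carrying a defined DNA damage repair alteration were exposed to compounds. Growth inhibition was expressed relative to vehicle-treated controls.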
# [17] = at 5.0 µM (retest, dose inferred, filed as 0.5)
# [18] = at 50.0 µM (retest, dose inferred, filed as 5.0)
structure (smiles),measurement,setting,value
O=C1C=C(N2CCN(c3ccccn3)CC2)C(=O)c2c(O)ccc(O)c21,growth inhibition,[1]; at 1.2 µM,3%
same,growth inhibition,[1]; at 3.7 µM,8%
same,growth inhibition,[1]; at 11.0 µM,19%
same,growth inhibition,[1]; at 33.0 µM,33%
same,growth inhibition,[1]; at 100.0 µM,45%
same,growth inhibition,[2]; at 1.2 µM,10%
same,growth inhibition,[2]; at 3.7 µM,13%
same,growth inhibition,[2]; at 11.0 µM,15%
same,growth inhibition,[2]; at 33.0 µM,21%
same,growth inhibition,[2]; at 100.0 µM,26%
same,growth inhibition,[3]; at 1.2 µM,-4%
same,growth inhibition,[3]; at 3.7 µM,-3%
same,growth inhibition,[3]; at 11.0 µM,4%
same,growth inhibition,[3]; at 33.0 µM,17%
same,growth inhibition,[3]; at 100.0 µM,26%
same,growth inhibition,[4]; at 1.2 µM,5%
same,growth inhibition,[4]; at 3.7 µM,8%
same,growth inhibition,[4]; at 11.0 µM,14%
same,growth inhibition,[4]; at 33.0 µM,20%
same,growth inhibition,[4]; at 100.0 µM,47%
same,growth inhibition,[5]; at 1.2 µM,-3%
same,growth inhibition,[5]; at 3.7 µM,-8%
same,growth inhibition,[5]; [17],28%
same,growth inhibition,[5]; at 11.0 µM,0%
same,growth inhibition,[5]; at 33.0 µM,37%
same,growth inhibition,[5]; [18],94% (active)
same,growth inhibition,[5]; at 50.0 µM,84.5% (active)
same,growth inhibition,[5]; at 100.0 µM,55%
same,growth inhibition,[6]; at 1.2 µM,7%
same,growth inhibition,[6]; at 3.7 µM,8%
same,growth inhibition,[6]; [17],-17%
same,growth inhibition,[6]; at 11.0 µM,10%
same,growth inhibition,[6]; at 33.0 µM,19%
same,growth inhibition,[6]; [18],84% (active)
same,growth inhibition,[6]; at 50.0 µM,65.2%
same,growth inhibition,[6]; at 100.0 µM,27%
same,growth inhibition,[7]; at 1.2 µM,9%
same,growth inhibition,[7]; at 3.7 µM,14%
same,growth inhibition,[7]; at 11.0 µM,29%
same,growth inhibition,[7]; at 33.0 µM,69%
same,growth inhibition,[7]; at 100.0 µM,87% (active)
same,growth inhibition,[8]; [17],8%
same,growth inhibition,[8]; [18],91% (active)
same,growth inhibition,[8]; at 50.0 µM,82.7% (active)
same,growth inhibition,[9]; at 1.2 µM,11%
same,growth inhibition,[9]; at 3.7 µM,7%
same,growth inhibition,[9]; at 11.0 µM,13%
same,growth inhibition,[9]; at 33.0 µM,21%
same,growth inhibition,[9]; at 100.0 µM,21%
same,growth inhibition,[10]; [17],-6%
same,growth inhibition,[10]; [18],15%
same,growth inhibition,[10]; at 50.0 µM,25.9%
same,growth inhibition,[11]; at 1.2 µM,4%
same,growth inhibition,[11]; at 3.7 µM,3%
same,growth inhibition,[11]; [17],5%
same,growth inhibition,[11]; at 11.0 µM,10%
same,growth inhibition,[11]; at 33.0 µM,23%
same,growth inhibition,[11]; [18],71% (active)
same,growth inhibition,[11]; at 50.0 µM,88.8% (active)
same,growth inhibition,[11]; at 100.0 µM,34%
same,growth inhibition,[12]; at 1.2 µM,4%
same,growth inhibition,[12]; at 3.7 µM,9%
same,growth inhibition,[12]; at 11.0 µM,15%
same,growth inhibition,[12]; at 33.0 µM,32%
same,growth inhibition,[12]; at 100.0 µM,52%
same,growth inhibition,[13]; at 1.2 µM,7%
same,growth inhibition,[13]; at 3.7 µM,12%
same,growth inhibition,[13]; at 11.0 µM,21%
same,growth inhibition,[13]; at 33.0 µM,42%
same,growth inhibition,[13]; at 100.0 µM,75% (active)
same,growth inhibition,[14]; at 1.2 µM,8%
same,growth inhibition,[14]; at 3.7 µM,11%
same,growth inhibition,[14]; at 11.0 µM,22%
same,growth inhibition,[14]; at 33.0 µM,63%
same,growth inhibition,[14]; at 100.0 µM,82% (active)
same,growth inhibition,[15]; [17],10%
same,growth inhibition,[15]; [18],94% (active)
same,growth inhibition,[15]; at 50.0 µM,72.5% (active)
same,growth inhibition,[16]; at 1.2 µM,1%
same,growth inhibition,[16]; at 3.7 µM,4%
same,growth inhibition,[16]; at 11.0 µM,17%
same,growth inhibition,[16]; at 33.0 µM,46%
same,growth inhibition,[16]; at 100.0 µM,68%
